A short description of experiment [1]: NCI Yeast Anticancer Drug Screen. Data for the rad50 strain (AID 155).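 Note: 0% = growth of vehicle-only cultures of the same strain.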 Conditions: S. cerevisiae rad50 strain growth inhibition, stronger effect = higher value. In a few lines: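 Relative growth inhibition (compound vs vehicle) was measured in yeast with a defined repair-gene alteration.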
Experiment [2] can be described thus: NCI Yeast Anticancer Drug Screen. Data for the mec2-1 strain (AID 157). Conditions: S. cerevisiae mec2-1 strain, stronger effect = higher value. The method, boiled down: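 Cells of the genetically defined mec2-1 yeast strain are incubated with test compound. Inhibition of growth is calculated against vehicle-treated controls.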
A short description of experiment [3]: NCI Yeast Anticancer Drug Screen. Data for the sgs1 mgt1 strain (AID 161).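 Note: 0% = growth of cultures given vehicle only.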 Conditions: S. cerevisiae sgs1 mgt1 strain, stronger effect = higher value. The method, boiled down:
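Read-out: growth inhibition vs vehicle controls. Cells: mutant yeast strain deficient in DNA damage repair.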

A short description of experiment [4]: NCI Yeast Anticancer Drug Screen. Data for the cln2 rad14 strain (AID 165).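 Note: 0% = growth equal to vehicle treated cultures.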 Conditions: S. cerevisiae cln2 rad14 strain, stronger effect = higher value. In a few lines: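 The screen exposed genetically defined yeast (cln2 rad14) to test compounds and scored growth inhibition relative to vehicle-treated controls.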
Experiment [5] is described as follows: NCI Yeast Anticancer Drug Screen. Data for the bub3 strain (AID 167). Conditions: S. cerevisiae bub3 mutant strain, stronger effect = higher value. In a few lines:
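Screening used yeast with an engineered genetic alteration affecting cell cycle control. Compound-exposed cultures were compared with vehicle cultures, and reduced growth was taken as inhibition.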

Experiment [6] can be described thus: NCI Yeast Anticancer Drug Screen. Data for the mlh1 rad18 strain (AID 175). Conditions: S. cerevisiae mlh1 rad18 strain growth inhibition, stronger effect = higher value. The method, boiled down:
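Compound-treated yeast growth, normalised to vehicle controls. Strain bears defined DNA repair mutations.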

The mark [7] stands for this setting: at 5.0 µM (retest, dose inferred, filed as 0.5).
The mark [8] stands for this setting: at 50.0 µM (retest, dose inferred, filed as 5.0).

The panel holds about 79,000 compounds, 15% with a hit somewhere; the sample as a whole holds those more often. Unmarked numbers belong to inactive results. Active and inactive are the calls of the source. Cut-off read from the data, not from the text of the source: active = growth inhibition above about 70%; inactive = the rest.

Regarding `CC(=O)Nc1ccc(C(=O)NN2C(=O)C(Cl)C2c2cc(Br)cc(Br)c2O)cc1` (stereo unspecified), the growth inhibition in experiment [1] (setting [7]) was 20%; in experiment [1] (setting [8]) it was -5%; in experiment [1] (at 50.0 µM) it was -18%; in experiment [2] (setting [7]), -6%; in experiment [2] (setting [8]), 5%; in experiment [2] (at 50.0 µM), -25.1%. Further, the growth inhibition in experiment [3] (setting [7]) is -1%; in experiment [3] (setting [8]) it was -7%; in experiment [3] (at 50.0 µM), -23.4%; in experiment [4] (setting [7]), 0%; in experiment [4] (setting [8]), 12%; in experiment [4] (at 50.0 µM), 2%. Further, the growth inhibition in experiment [5] (setting [7]) is -17%; in experiment [5] (setting [8]), -11%; in experiment [5] (at 50.0 µM) it was 0.85%; in experiment [6] (setting [7]), 7%; in experiment [6] (setting [8]), 26%; in experiment [6] (at 50.0 µM), -35%.

Consider `Cc1n(CC(C)C)c2c([n+]1CC(=O)c1ccc([N+](=O)[O-])cc1)C(=O)c1ccccc1C2=O`, for which the growth inhibition was 56% in experiment [1] (setting [7]); 92% (active) in experiment [1] (setting [8]); 88.2% (active) in experiment [1] (at 50.0 µM); 25% in experiment [2] (setting [7]); 98% (active) in experiment [2] (setting [8]); 90.7% (active) in experiment [2] (at 50.0 µM). Besides, the growth inhibition was 44% in experiment [3] (setting [7]); 98% (active) in experiment [3] (setting [8]); 91.3% (active) in experiment [3] (at 50.0 µM); 66% in experiment [4] (setting [7]); 98% (active) in experiment [4] (setting [8]); 89.8% (active) in experiment [4] (at 50.0 µM). For the same molecule, the growth inhibition was 84% (active) in experiment [5] (setting [7]); 98% (active) in experiment [5] (setting [8]); 89.9% (active) in experiment [5] (at 50.0 µM); 47% in experiment [6] (setting [7]); 96% (active) in experiment [6] (setting [8]); 90.2% (active) in experiment [6] (at 50.0 µM).

As for `OC(/C=C/c1ccccc1)(c1ccccc1)c1nc2ccccc2s1` (stereo unspecified), the growth inhibition in experiment [1] (setting [7]) is 35%; in experiment [1] (setting [8]), 98% (active); in experiment [1] (at 50.0 µM), -8%; in experiment [2] (setting [7]), 59%; in experiment [2] (setting [8]) it was 98% (active); in experiment [2] (at 50.0 µM) it was 1.95%. For the same molecule, the growth inhibition was 5% in experiment [3] (setting [7]); 97% (active) in experiment [3] (setting [8]); -11.3% in experiment [3] (at 50.0 µM); 26% in experiment [4] (setting [7]); 93% (active) in experiment [4] (setting [8]); -23.1% in experiment [4] (at 50.0 µM). The growth inhibition is 6% in experiment [5] (setting [7]); 98% (active) in experiment [5] (setting [8]); -12.8% in experiment [5] (at 50.0 µM); 20% in experiment [6] (setting [7]); 96% (active) in experiment [6] (setting [8]); -3.45% in experiment [6] (at 50.0 µM).

With `CN1CCC(CCC(=O)OC(C)(C)C)(CN2c3ccccc3Sc3ccccc32)C1` (stereo unspecified), the growth inhibition in experiment [1] (setting [7]) is -4%; in experiment [1] (setting [8]), 98% (active); in experiment [1] (at 50.0 µM), 99.5% (active); in experiment [2] (setting [7]), -14%; in experiment [2] (setting [8]), 96% (active); in experiment [2] (at 50.0 µM), 99.8% (active). Also, the growth inhibition in experiment [3] (setting [7]) was -12%; in experiment [3] (setting [8]), 96% (active); in experiment [3] (at 50.0 µM) it was 99.7% (active); in experiment [4] (setting [7]) it was -12%; in experiment [4] (setting [8]), 97% (active); in experiment [4] (at 50.0 µM), 96.7% (active). Moreover, the growth inhibition was -2% in experiment [5] (setting [7]); 78% (active) in experiment [5] (setting [8]); 96.5% (active) in experiment [5] (at 50.0 µM); 19% in experiment [6] (setting [7]); 99% (active) in experiment [6] (setting [8]); 99.6% (active) in experiment [6] (at 50.0 µM).

For `Cc1cc(S(=O)(=O)c2ccc(Cl)cc2)nc(S(=O)(=O)c2ccc(Cl)cc2)c1C#N`, the growth inhibition in experiment [1] (setting [7]) is 45%; in experiment [1] (setting [8]), 78% (active); in experiment [1] (at 50.0 µM) it was 82.1% (active); in experiment [2] (setting [7]) it was 43%; in experiment [2] (setting [8]), 91% (active); in experiment [2] (at 50.0 µM), 87.2% (active). For the same molecule, the growth inhibition in experiment [3] (setting [7]) is 99% (active); in experiment [3] (setting [8]), 90% (active); in experiment [3] (at 50.0 µM), 85.2% (active); in experiment [4] (setting [7]), 99% (active); in experiment [4] (setting [8]), 91% (active); in experiment [4] (at 50.0 µM), 84.7% (active). Further, the growth inhibition was 99% (active) in experiment [5] (setting [7]); 83% (active) in experiment [5] (setting [8]); 80.4% (active) in experiment [5] (at 50.0 µM); 42% in experiment [6] (setting [7]); 89% (active) in experiment [6] (setting [8]); 80.2% (active) in experiment [6] (at 50.0 µM).

Regarding `Nc1ccc(CCCCCc2ccc(N)cc2)cc1`, the growth inhibition is -3% in experiment [1] (setting [7]); 80% (active) in experiment [1] (setting [8]); 98.6% (active) in experiment [1] (at 50.0 µM); -9% in experiment [2] (setting [7]); 99% (active) in experiment [2] (setting [8]); 99% (active) in experiment [2] (at 50.0 µM). The growth inhibition in experiment [3] (setting [7]) was 10%; in experiment [3] (setting [8]) it was 96% (active); in experiment [3] (at 50.0 µM) it was 98.9% (active); in experiment [4] (setting [7]) it was 1%; in experiment [4] (setting [8]), 54%; in experiment [4] (at 50.0 µM), 98% (active). Besides, the growth inhibition is -6% in experiment [5] (setting [7]); 83% (active) in experiment [5] (setting [8]); 98.7% (active) in experiment [5] (at 50.0 µM); -1% in experiment [6] (setting [7]); 98% (active) in experiment [6] (setting [8]); 98.7% (active) in experiment [6] (at 50.0 µM).

For the molecule `CCN(CC)CCNc1ccc2nnn3c4ccccc4c(=O)c1c23`, the growth inhibition in experiment [1] (setting [7]) was -2%; in experiment [1] (setting [8]), 63%; in experiment [1] (at 50.0 µM), 30.8%; in experiment [2] (setting [7]), -31%; in experiment [2] (setting [8]), 21%; in experiment [2] (at 50.0 µM), 17.7%. The growth inhibition in experiment [3] (setting [7]) is 0%; in experiment [3] (setting [8]), -4%; in experiment [3] (at 50.0 µM), 9.3%; in experiment [4] (setting [7]) it was -1%; in experiment [4] (setting [8]) it was 39%; in experiment [4] (at 50.0 µM), 21.1%. The growth inhibition was -10% in experiment [5] (setting [7]); 19% in experiment [5] (setting [8]); 10.2% in experiment [5] (at 50.0 µM); -1% in experiment [6] (setting [7]); -3% in experiment [6] (setting [8]); 81.2% (active) in experiment [6] (at 50.0 µM).
